Only some compounds are listed: those with a hit (about 3.4% of all), similar ones and a draw of the others.
FBW7 activator: FBW7 E3 ligase activators, primary screen, biochemical, AlphaScreen, human; normalized activity (activation), % at 26.1 µM; AlphaScreen FBW7–phospho-cyclin E peptide binding, activator screen; 650,000 compounds, 0.13% hits; F-box/WD repeat-containing protein 7 (Homo sapiens), Q969H0; in the data active = normalized activity above about 1.9%;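 note: purified mutant Fbw7 with reduced substrate affinity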
Target sequence (Q969H0 whole entry, looked up): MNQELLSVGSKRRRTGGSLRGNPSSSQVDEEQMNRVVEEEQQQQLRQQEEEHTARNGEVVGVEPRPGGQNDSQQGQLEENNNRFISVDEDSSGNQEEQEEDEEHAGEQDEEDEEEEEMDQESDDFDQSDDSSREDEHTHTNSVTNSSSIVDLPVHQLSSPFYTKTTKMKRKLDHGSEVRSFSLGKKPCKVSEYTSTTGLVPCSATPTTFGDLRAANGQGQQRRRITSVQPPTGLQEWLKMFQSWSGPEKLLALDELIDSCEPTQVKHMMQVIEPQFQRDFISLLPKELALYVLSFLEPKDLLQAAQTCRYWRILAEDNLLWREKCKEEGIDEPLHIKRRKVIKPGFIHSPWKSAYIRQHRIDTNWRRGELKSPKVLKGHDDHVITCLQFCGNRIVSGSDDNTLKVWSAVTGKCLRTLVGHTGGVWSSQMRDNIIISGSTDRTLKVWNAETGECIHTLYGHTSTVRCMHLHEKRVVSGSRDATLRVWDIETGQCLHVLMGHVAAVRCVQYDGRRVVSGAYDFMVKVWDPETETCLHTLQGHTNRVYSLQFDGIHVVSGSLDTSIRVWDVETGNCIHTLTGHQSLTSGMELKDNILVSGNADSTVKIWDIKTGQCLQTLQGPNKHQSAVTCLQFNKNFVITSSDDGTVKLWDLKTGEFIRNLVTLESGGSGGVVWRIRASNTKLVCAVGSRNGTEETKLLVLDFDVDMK
TEAD-YAP inh: TEAD-YAP interaction inhibition, primary screen, TEAD-YAP interaction inhibitor project, luminescence, HEK-TIYL cells. TEAD-Gal4/YAP UAS-luciferase luminescence. inhibition, % at 9.12 µM. 640,000 compounds, 1.4% hits; in the data active = inhibition above about 32%;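 note: 0% = median of test compound wells and 100% = reference inhibitor wells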
GPR151 ag: activators of human GPR151, primary screen, cell-based, PathHunter beta-arrestin, luminescence; activation, % at 11.2 µM; G-protein coupled receptor 151 (Homo sapiens), Q8TDV0; 650,000 compounds, 1% hits; AID 1508602, 2020; PathHunter beta-arrestin GPR151 cells; in the data active = activation above about 4.9%;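 note: 0% = median of compound wells and 100% = cells with positive control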
MITF primary: MITF inhibitors, primary screen, biochemical, AlphaScreen, human; inhibition, % at 2.6 µM; 650,000 compounds, 0.91% hits; AID 1259374, 2018; AlphaScreen MITF homodimerization, bead proximity signal; Microphthalmia-associated transcription factor (Homo sapiens), O75030; in the data active = inhibition above about 50%;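 note: 0% = vehicle wells with protein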
MITF confirm: MITF inhibitors, retest of hits, confirmation, biochemical, AlphaScreen, triplicate; shares compounds with MITF primary; AlphaScreen MITF homodimerization, biotin/His-MITF beads; inhibition, % at 2.6 µM; 4,700 compounds, 16% hits; AID 1259372, 2018;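 active = inhibition above a cutoff derived from the DMSO control wells, cut at about 28% in these data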;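 note: 0% = MITF dimer wells with DMSO only; inhibitors lower the bead chemiluminescence by keeping MITF from dimerizing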
AS interf DR: AlphaScreen optical interference compounds, dose response, counter-screen, biochemical, HTS; shares compounds with MITF primary; AlphaScreen optical interference counterscreen, cell-free; IC50, µM; 480 compounds, 6% hits; call rule not given here
AlphaScreen intf2: AlphaScreen optical interference compounds, counter-screen for MITF inhibitor project, biochemical, triplicate | shares compounds with MITF primary | LysRS AlphaScreen counterscreen, signal interference | inhibition, % at 2.6 µM | 4,700 compounds, 7.6% hits | AID 1259376, 2018;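 active = inhibition above a cutoff derived from the DMSO control wells, cut at about 30% in these data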
Active calls of the source: *; nt = not tested or not shown.

SMILES	FBW7 activator	TEAD-YAP inh	GPR151 ag	MITF primary	MITF confirm	AlphaScreen intf2	others
Cc1cc(C(=O)NCCc2ccc(F)cc2)ccc1[N+](=O)[O-]	0	-33	2	-11	nt	nt
CCCCOc1ccc(C(=O)NCc2nnc(SCC(=O)N3CCc4ccccc43)n2-c2ccccc2OC)cc1	0	0	1	17	nt	nt
O=C(NNc1ncnc2c1cnn2-c1ccc(F)cc1)c1cccs1	0	31	2	-15	nt	nt
O=C(CCC1CCCC1)N1CCC(N2CCN(c3ccccc3)CC2)CC1	0	4	1	55*	15	5
COc1cc(CN2CCN(C3CCN(Cc4ccccc4)CC3)CC2)cc(OC)c1O	0	3	-1	63*	-6	7
O=[N+]([O-])c1cccc(CN2CCN(S(=O)(=O)c3ccc(Cl)cc3)CC2)c1	0	3	-1	64*	13	16
CCOc1cccc2nc(NC(=O)c3ccc(Oc4ccccc4)cc3)sc12	0	-8	0	-5	nt	nt
Cc1nc(N)nc2[nH]c(=O)n(-c3ccccc3)c(=O)c12	0	-20	1	4	nt	nt
O=C1N[C@H](CO)C(=O)N2CCN(C(=O)NCc3ccccc3)C[C@H]12	0	2	-1	81*	75*	-12	AS interf DR=>6.5
O=[N+]([O-])c1ccc(CN2CCN(Cc3ccncc3)CC2)cc1	0	7	-1	65*	10	15
O=C(NC1CC1)C1CCN(c2ccc(Nc3ccc(N4CCOCC4)cc3)nn2)CC1	0	3	-3	-7	nt	nt
COc1ccc(COCC(O)CN2CCN(CCc3ccccn3)CC2)cc1 (stereo not given)	0	-13	-1	78*	-10	-6
CCC(C)NS(=O)(=O)c1ccc(NC(=O)CN2CCOCC2)cc1 (stereo not given)	0	-8	0	54*	3	17
CCOC(=O)CC1C(C(=O)OCC)=[N+]([O-])OC1C(=O)OCC (stereo not given)	0	0	0	64*	22	19
CN1CCN(CCNC(=O)c2cccc(CN(C(=O)c3nc4ccc(-c5cn[nH]c5)cc4s3)C3CC3)c2)CC1	2	50*	0	78*	72*	-14	AS interf DR=>6.5
Cc1cccc(CN2CCN(c3ncccn3)CC2)c1	0	-12	3	54*	7	10
CCCCC[C@H](O)/C=C/[C@H]1[C@H](O)CC(=O)[C@@H]1C/C=C\CCCC(=O)NCCCCCNC(=O)CCCCC1SC[C@@H]2NC(=O)N[C@H]12 (stereo not given in full)	nt	nt	0	124*	124*	101*
O=C1N[C@@H](Cc2ccccc2)C(=O)N2CCN(C(=O)NCc3ccccc3)C[C@H]12	0	8	0	77*	74*	-7	AS interf DR=>6.5
c1ccc(Cc2nc3cnccn3c2NCc2ccc3c(c2)OCO3)cc1	0	3	0	68*	7	10
C=CCc1ccccc1OCCOCCN1CCCCC1	0	2	-2	79*	11	25
COc1cc(CN2CCC(N3CCN(C)CC3)CC2)cc(OC)c1OC	0	-1	0	87*	-14	-5
CN(C)CCOc1ccccc1-c1ccccc1	0	3	1	61*	-1	14
O=[N+]([O-])c1ccc(OCCCNCc2ccco2)cc1	0	-4	0	32	nt	nt
COc1ccc(CCNC(=O)c2sc3nc(C)nc(N4CCC(C)CC4)c3c2C)cc1OC	0	-14	1	5	nt	nt
CC(C)(C)c1cc(Cl)ccc1OCCn1ccnc1	1	-3	0	74*	5	11
SMILES	FBW7 activator	TEAD-YAP inh	GPR151 ag	MITF primary	MITF confirm	AlphaScreen intf2	others
COc1ccccc1/C=C1\SC(=S)N(CCC(=O)Nc2ccccc2[N+](=O)[O-])C1=O	0	5	-1	-2	nt	nt
O=[N+]([O-])c1c(N2CCCCC2)ncnc1N1CCCCC1	0	-4	5	5	nt	nt
O=C(NCC1CCCO1)C1(c2cccs2)CCOCC1 (stereo not given)	1	7	2	8	nt	nt
COc1ccccc1OCc1nc2ccc(-c3cn[nH]c3)cc2c(=O)[nH]1	0	-4	0	19	nt	nt
CC(=O)N1c2ccc(S(=O)(=O)N(C)CC(=O)Nc3cc(C)ccc3C)cc2CC1C (stereo not given)	0	-7	0	-12	nt	nt
CCOC(=O)C1(CC2CC2)CCN(S(=O)(=O)c2cc(Cl)ccc2OC)CC1	0	-2	0	13	nt	nt

Screening data as filed in PubChem BioAssay.
